The results in this text go back to PubChem BioAssay (Tox21).

Where “and” joins values, the source holds several entries; their conditions need not be identical. Identical values can stand only once. Results filed as inconclusive are left out. Where a structure was tested more than once in an assay, its records may differ in their call. Calls of active or inactive are those of the source. Unless noted, calls follow the shape of the dose curve; as a rule, active = well fitted curve in the direction sought with a large enough effect in the repeat runs; inconclusive = weak or mixed curves; inactive = no such curve, though single readings can be large; an effect the other way counts as inactive or inconclusive.

The nature of experiment [1]: A CellTox Green Cytotoxicity Assay to monitor cytotoxicity in HEK293 cells - 32 hour (AID 1224881). Also: nearly all actives have a fitted effect of over 40% in size. Also: potency is read from the fitted curve at half-maximal effect. Summed up: (§1)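 Homogeneous no-lysis format: HEK293 cell suspension mixed with CellTox Green reagent, seeded, incubated 5 h at 37 C/5% CO2, then dosed by pintool with compound in DMSO.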
A short description of experiment [2]: A CellTox Green Cytotoxicity Assay to monitor cytotoxicity in HepG2 cells - 0 hour (AID 1224882). Also: nearly all actives have a fitted effect of over 35% in size. Also: potency is read from the fitted curve at half-maximal effect. In a few lines:
(§2)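 Fluorescent DNA-binding dye, 600 HepG2 cells/well, 5 h preincubation then compound in DMSO; same plates read at 0–40 h, 37 C.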

The nature of experiment [3]: A CellTox Green Cytotoxicity Assay to monitor cytotoxicity in HepG2 cells - 32 hour (AID 1224883). Also: nearly all actives have a fitted effect of over 50% in size. Also: potency is read from the fitted curve at half-maximal effect. Summed up:
as §2

Experiment [4] can be described thus: qHTS RealTime-Glo MT Cell Viability Assay in HepG2 cells - 16 hour (AID 1224885). Also: nearly all actives have a fitted effect of over 50% in size. Also: potency is read from the fitted curve at half-maximal effect. Summed up: (§3)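 Cells + NanoLuc/prosubstrate dispensed (600 cells/well) → 5 h at 37 C/5% CO2 → compounds in DMSO transferred → 40 h incubation at 37 C, luminescence read at 0, 8, 16, 24, 32, 40 h.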
In general terms: Quantitative high-throughput screening tests each substance at several concentrations.

Experiment [5] can be described thus: qHTS RealTime-Glo MT Cell Viability Assay in HEK293 cells - 8 hour (AID 1224887). Also: nearly all actives have a fitted effect of over 50% in size. Also: potency is read from the fitted curve at half-maximal effect. In a few lines:
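Measured as luminescence from the same continuously cultured HEK293 wells at successive time points (0, 8, 16, 24, 32, 40 h) after compound addition. Reagent present from seeding; dosing at 5 h; incubation 37 C.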

Experiment [6] can be described thus: A CellTox Green Cytotoxicity Assay to monitor cytotoxicity in HEK293 cells - 16 hour (AID 1224888). Also: nearly all actives have a fitted effect of over 35% in size. Also: potency is read from the fitted curve at half-maximal effect. Summed up: as §1
Experiment [7] is described as follows: qHTS RealTime-Glo MT Cell Viability Assay in HepG2 cells - 0 hour (AID 1224889). Also: nearly all actives have a fitted effect of over 50% in size. Also: potency is read from the fitted curve at half-maximal effect. Summed up: as §3
Experiment [8] is described as follows: A CellTox Green Cytotoxicity Assay to monitor cytotoxicity in HepG2 cells - 8 hour (AID 1224890). Also: nearly all actives have a fitted effect of over 45% in size. Also: potency is read from the fitted curve at half-maximal effect. In a few lines:
as §2

The nature of experiment [9]: qHTS assay to identify small molecule antagonists of the estrogen receptor alpha (ER-alpha) signaling pathway using the BG1 cell line in the presence of 0.1 nM 17-beta-estradiol - cell viability counter screen (AID 1259241). Also: nearly all actives have a fitted effect of over 40% in size. Summed up:
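VM7Luc4E2 cells (endogenous full-length ER-alpha, 4xERE-luciferase), cultured 5 days in charcoal-stripped serum, exposed to compounds with 0.1 nM 17beta-estradiol (final) for 22 hr at 37C. Viability read in same wells as live-cell protease fluorescence after 30 min.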

A short description of experiment [10]: qHTS assay to identify small molecule antagonists of the androgen receptor (AR) signaling pathway using the MDA cell line in the presence of 0.5 nM R1881 - cell viability counter screen (AID 1259242). Also: nearly all actives have a fitted effect of over 45% in size. Also: potency is read from the fitted curve at half-maximal effect. Summed up: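 Human breast carcinoma MDA-kb2 cells, cultured without CO2, receive compounds alongside 0.5 nM (final) R1881 agonist. After 16 hr at 37C, viability is taken as live-cell protease signal.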

In experiment [11] the target is Estrogen receptor (Homo sapiens) (UniProt P03372). Nature of the experiment: qHTS assay to identify small molecule antagonists of the estrogen receptor alpha (ER-alpha) signaling pathway using the BG1 cell line in the presence of 0.1 nM 17-beta-estradiol (AID 1259244). Also: nearly all actives have a fitted effect of over 50% in size. Summed up: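 Seeding of stripped-serum-adapted VM7Luc4E2 cells, 24 h attachment, compound transfer, then 0.1 nM final 17beta-estradiol; after 22 h incubation, ONE-Glo reagent and luminescence reading.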

A short description of experiment [12]: qHTS assay to identify small molecule HDAC inhibitors (AID 1259364).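 Also: wild-type HCT-116 cells with endogenous class I/II HDAC activity; top concentration of the series differs between compounds; nearly all actives have a fitted effect of over 45% in size.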 Summed up: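 After a 2 hr compound incubation (37C, 5% CO2), HCT-116 cells seeded at 1,500/well the day before received HDAC-Glo reagent; signal read as luminescence after 30 min at room temperature.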
Experiment [13] can be described thus: qHTS assay to identify small molecule HDAC inhibitors - cell viability counter screen (AID 1259365). Summed up:
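Wild-type HCT-116 cells, 1,500/well, cultured overnight, then compound-treated 2 h at 37 C. Viability measured as ATP luminescence with CellTiter-Glo after 30 min at room temperature.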

Experiment [14] is described as follows: qHTS assay to identify small molecule agonists of the sonic hedgehog signaling (Shh) pathway - cell viability counter screen (AID 1259366). Also: nearly all actives have a fitted effect of over 50% in size. Also: potency is read from the fitted curve at half-maximal effect. Summed up: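 NIH/3T3-derived Gli1-Luc reporter cells, 2,000 per well, received compound after 4 h and were treated about 23 h at 37C. Viability measured in the same wells by CellTiter-Fluor fluorescence after 1 h.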
A short description of experiment [15]: qHTS assay to identify small molecule antagonists of the sonic hedgehog signaling (Shh) pathway - cell viability counter screen (AID 1259367). Also: nearly all actives have a fitted effect of over 55% in size. Summed up:
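Fluorescence read-out (CellTiter-Fluor, 1 hr at 37C) taken after 23 hr compound treatment of 3T3 Gli1-Luc cells stimulated with conditioned medium. Cells were seeded at 2,000 per well and pre-incubated 4 hr.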

Experiment [16] in a line: qHTS assay to identify small molecule agonists of the sonic hedgehog signaling (Shh) pathway (AID 1259368; calls by dose curve;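 also: NIH/3T3-derived 3T3Gli1-Luc cells carrying a stable Gli1-driven firefly luciferase reporter; series mostly up to about 92 µM; nearly all actives have a fitted effect of over 15% in size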). In a few lines: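 Stable NIH/3T3 Gli1-Luc reporter clone; 24 hr cpd exposure after a 4 hr settling period; luminescence endpoint.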
Experiment [17] is described as follows: qHTS assay to identify small molecule phospholipidosis (PLD) inducers (AID 1259344; active = well fitted curve in the direction sought with a large enough effect; an effect the other way counts as inactive or inconclusive). In a few lines:
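Read-out is LipidTOX Red fluorescence (ex 595/em 615) imaged in HepG2 cells after 24 h compound exposure at 37 C, with Hoechst nuclear counterstain (ex 352/em 461) allowing per-cell normalisation.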

Experiment [18] concerns the target Androgen receptor (Homo sapiens) (UniProt P10275). Put plainly: qHTS assay to identify small molecule antagonists of the androgen receptor (AR) signaling pathway using the MDA cell line in the presence of 0.5 nM R1881 (AID 1259243). Also: nearly all actives have a fitted effect of over 50% in size. Also: potency is read from the fitted curve at half-maximal effect. Summed up: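 Cells: MDA-kb2 (MMTV-luc). Stimulus: 0.5 nM R1881. Time: 16 hr, 37C, no CO2. Detection: ONE-Glo luminescence after 30 min at RT.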

Experiment [19] in a line: qHTS RealTime-Glo MT Cell Viability Assay in HEK293 cells - 24 hour (AID 1224886). Also: nearly all actives have a fitted effect of over 50% in size. Also: potency is read from the fitted curve at half-maximal effect. In a few lines:
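Tox21 10K qHTS, HEK293, 600 cells/well, RealTime-Glo reagent co-dispensed with cells; 5 h preincubation, compound by pintool, 37 C, luminescence at 0–40 h.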
% is scaled to controls: 0 for no effect and ±100 for the full control effect.

Chain of Estrogen receptor (Homo sapiens) (P03372 whole entry, looked up): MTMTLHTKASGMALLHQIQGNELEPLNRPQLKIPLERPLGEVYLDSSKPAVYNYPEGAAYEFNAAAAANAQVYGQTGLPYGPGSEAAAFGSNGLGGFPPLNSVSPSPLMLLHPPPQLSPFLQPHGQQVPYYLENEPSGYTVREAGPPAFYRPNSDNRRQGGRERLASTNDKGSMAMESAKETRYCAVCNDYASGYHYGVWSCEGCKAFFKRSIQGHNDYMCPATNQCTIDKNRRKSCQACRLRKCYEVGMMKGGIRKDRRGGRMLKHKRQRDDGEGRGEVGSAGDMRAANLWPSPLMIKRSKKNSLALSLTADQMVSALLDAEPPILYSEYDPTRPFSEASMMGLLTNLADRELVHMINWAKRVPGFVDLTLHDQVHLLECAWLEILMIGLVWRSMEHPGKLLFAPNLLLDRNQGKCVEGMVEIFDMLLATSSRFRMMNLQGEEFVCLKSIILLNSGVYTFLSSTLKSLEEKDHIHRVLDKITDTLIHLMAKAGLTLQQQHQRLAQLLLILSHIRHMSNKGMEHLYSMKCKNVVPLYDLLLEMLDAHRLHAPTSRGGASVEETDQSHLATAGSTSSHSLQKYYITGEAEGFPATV
Chain of Androgen receptor (Homo sapiens) (P10275 whole entry, looked up): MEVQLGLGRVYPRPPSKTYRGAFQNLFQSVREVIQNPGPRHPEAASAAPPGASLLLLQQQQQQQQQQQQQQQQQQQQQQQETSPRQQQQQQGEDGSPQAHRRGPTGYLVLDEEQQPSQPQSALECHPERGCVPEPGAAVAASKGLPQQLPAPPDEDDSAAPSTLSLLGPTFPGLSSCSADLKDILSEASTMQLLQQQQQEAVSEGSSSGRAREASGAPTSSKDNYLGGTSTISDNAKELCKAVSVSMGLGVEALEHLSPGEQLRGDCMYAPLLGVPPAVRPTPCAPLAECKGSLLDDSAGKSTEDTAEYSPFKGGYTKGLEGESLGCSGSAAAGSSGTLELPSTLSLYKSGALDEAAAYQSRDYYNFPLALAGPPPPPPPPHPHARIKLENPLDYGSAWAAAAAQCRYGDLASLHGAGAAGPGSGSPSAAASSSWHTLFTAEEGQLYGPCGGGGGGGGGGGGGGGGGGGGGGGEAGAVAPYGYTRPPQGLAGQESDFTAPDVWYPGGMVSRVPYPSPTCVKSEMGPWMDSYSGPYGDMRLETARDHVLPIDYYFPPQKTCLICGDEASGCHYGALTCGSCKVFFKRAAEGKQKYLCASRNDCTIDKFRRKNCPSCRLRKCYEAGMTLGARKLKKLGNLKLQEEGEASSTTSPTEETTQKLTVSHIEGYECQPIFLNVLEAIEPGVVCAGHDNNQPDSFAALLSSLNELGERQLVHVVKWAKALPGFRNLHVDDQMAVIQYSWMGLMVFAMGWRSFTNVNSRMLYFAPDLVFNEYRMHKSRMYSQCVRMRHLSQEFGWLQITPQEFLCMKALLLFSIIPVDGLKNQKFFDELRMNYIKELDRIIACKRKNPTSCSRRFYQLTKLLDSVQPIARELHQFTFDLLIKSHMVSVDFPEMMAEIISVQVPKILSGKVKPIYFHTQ

As for `C=CN1CCCC1=O`, the Potency entry in experiment [1], in experiment [2], in experiment [3], in experiment [4], in experiment [5] and in experiment [6] was “inactive” in each case. Further, the Potency entry in experiment [7], in experiment [8], in experiment [9], in [10], in experiment [11] and in experiment [12] was “inactive” throughout. Further, the Potency result in [14], in experiment [15] and in experiment [16] was “inactive” in each case. Also, the compound was classed as inactive in experiment [13].
Consider `O=C1OC2(c3ccccc31)c1cc(I)c(O)c(I)c1Oc1c2cc(I)c(O)c1I`, for which the Potency is 11.8 µM (active) [middle of 4 runs] in experiment [1]; 11.8 µM (active) [middle of 4 runs] in [2]; 13.3 µM (active) [middle of 4 runs] in experiment [3]; 39 µM (active) and 27.9 µM (active) in experiment [4]; 13.3 µM (active) [middle of 4 runs] in experiment [6]; 12.3 µM (active) [middle of 4 runs] in experiment [7]. Also, the Potency in experiment [8] was 11.8 µM (active) [middle of 4 runs]; in experiment [10], 9.71 µM (active) [middle of 4 runs]; in experiment [14] it was 15.5 µM (active) [middle of 4 runs]. Also, the Potency entry in [17], in experiment [12] and in [16] was “inactive” in each case.
With `c1ccc2c(c1)ccc1ncccc12`, the Potency entry in experiment [1], in experiment [2], in experiment [3], in [4], in experiment [5] and in experiment [6] was “inactive” throughout. The Potency result in experiment [7], in experiment [8], in experiment [9], in experiment [10], in experiment [11] and in experiment [12] was “inactive” throughout. Besides, the Potency result in [14], in experiment [15] and in experiment [16] was “inactive” each time. Also, in experiment [18], the Potency was 3.83 µM (active) and 5.45 µM (active). In addition, in experiment [13], the outcome was inactive.
Consider `CC(C)(C)c1cccc(C(C)(C)C)c1O`, for which the Potency in experiment [1] is 53.7 µM (active) and inactive; in experiment [19], 24 µM (active) and inactive; in experiment [5], 47.9 µM (active) and inactive. In addition, the Potency result in [2], in [3], in experiment [4], in experiment [6], in [7] and in experiment [8] was “inactive” in each case. For the same compound, the Potency result in experiment [9], in experiment [10], in [11], in experiment [12], in experiment [14] and in [15] was “inactive” throughout. In addition, the Potency result in [16] was “inactive”. Moreover, in [13], the call was inactive.
On to `[O-]/[N+](=N\O)c1ccccc1`, for which the Potency entry in [1], in experiment [2], in [3], in experiment [4], in [5] and in [6] was “inactive” in each case. Moreover, the Potency entry in [7], in experiment [8], in experiment [9], in experiment [10], in experiment [11] and in experiment [14] was “inactive” in each case. Moreover, the Potency result in experiment [15] and in experiment [16] was “inactive” throughout. The result in experiment [13] was inactive.
`C=C1C[C@H]2[C@@H]3C=C(C)C4=CC(=O)CC[C@]4(C)[C@H]3CC[C@]2(C)[C@@]1(OC(C)=O)C(C)=O`: the Potency result in experiment [1], in experiment [2], in experiment [3], in experiment [4], in experiment [6] and in [8] was “inactive” in each case. Besides, the Potency result in experiment [10], in [18], in experiment [11], in experiment [12], in experiment [14] and in experiment [16] was “inactive” each time. In [7], the Potency is 1.41 µM (active) and 6.01 µM (active). Further, the outcome in experiment [13] was inactive.
In the case of `CC(=O)[C@@]1(O)CC[C@H]2[C@@H]3C[C@H](C)C4=CC(=O)C=C[C@]4(C)[C@@]3(F)[C@@H](O)C[C@@]21C`, the Potency result in experiment [1], in experiment [2], in experiment [3], in experiment [4], in experiment [6] and in experiment [8] was “inactive” throughout. In addition, the Potency result in [10], in experiment [11], in [17], in experiment [12], in experiment [14] and in [15] was “inactive” throughout. Further, the Potency entry in experiment [16] is “inactive”. Also, the Potency in [19] was 27.5 µM (active) and inactive; in experiment [7], 347 nM (active) and 1.34 µM (active). For the same compound, the compound was classed as inactive in experiment [13].
